Results as given in ChEMBL document CHEMBL4513216, “Probing the Open Global Health Chemical Diversity Library for Multistage-Active Starting Points for Next-Generation Antimalarials” (ACS Infect Dis, 2020).
Out of some 65,000 compounds screened, about 2,100 (3.2%) showed an effect of 50% or more. The median lay at about -52%. Shown is part of a subset that was picked to be rich in strong results.

Tested on: Plasmodium falciparum
Experiment: Screen against P. falciparum Asexual Blood Stage (ABS), at 5uM
Type: functional, Dd2
Settings: tested at 5 uM

| SMILES | INHIBITION [%] |
| --- | --- |
| Cc1ccccc1CC(=O)N1C[C@@H](O)[C@H](N2CCOCC2)C1 | -16.5 |
| CN(C)C(=O)CN1CCCC2(CCN(c3ccc(C#N)cn3)C2)C1 (stereo not drawn) | -51.1 |
| CCc1ccc(CN2CC[C@@H]3NC(=O)CC[C@@H]32)o1 | 11.1 |
| Cc1cccc(CN2CC3C[C@]3(NC(=O)c3ccoc3)C2)n1 (stereo partly drawn) | -67.9 |
| Fc1ccccc1-c1cccc(C2CCCN(C3CCOCC3)C2)n1 (stereo not drawn) | 82.3 |
| Cn1cc(CN2C[C@@H]3[C@@H](C2)OCC(=O)N3Cc2ccncc2)cn1 | -72.9 |
| c1cncc(O[C@H]2CC[C@H]3[C@H]2OCCN3C2CCCC2)c1 | -36.8 |
| COCC1CC2(CCNCC2)CN1c1ncccn1 (stereo not drawn) | -33.8 |
| Cn1cc(C2=CCN(CCCC(=O)Nc3ccc(C#N)cc3)CC2)cn1 | -69.1 |
| O=C(C1CC1)N1CCc2c(ncnc2N2CCN3CCCC3C2)C1 (stereo not drawn) | -21.1 |
| Cc1nc(CN2CCCCC2Cn2cccn2)nc2ccccc12 (stereo not drawn) | 70.4 |
| COc1ncccc1CN1C[C@@H]2OCCN(CCN(C)C)[C@@H]2C1 | -3.36 |
| O=C(c1ccccc1)C1CCN(Cc2cc3c(cc2O)CCC3)CC1 | 90.1 |
| O=C1CO[C@@H]2CN(Cc3ccncc3)C[C@H]2N1Cc1ccncc1 | -52.2 |
| Cc1cc(CN2C[C@H]3CCC[C@@]3(COCC3CCOCC3)C2)no1 | -91.9 |
| COc1ccc2c(c1)c(C(=O)Nc1nnn[nH]1)cn2C | 10.8 |
| COc1cccc(C2SCC(=O)Nc3ccsc32)c1 (stereo not drawn) | -108 |
| N#Cc1ccc(N2CCC(OC3CCOCC3)CC2)cc1Cl | -184 |
| CC(C)NC(=O)[C@H]1C[C@H]2NCCO[C@@H]2C1 | -33.9 |
| c1cnc(NC[C@@H]2CCC[C@@H]3CN(Cc4cc[nH]n4)C[C@@H]32)nc1 | -16.9 |
| CN(C)CCN(C(=O)Cc1ccc2c(c1)OCCO2)C1CCN(C)CC1 | -48.3 |

| SMILES | INHIBITION [%] |
| --- | --- |
| CNc1ncccc1C(=O)N1CCN(C)C2(CCN(C)CC2)C1 | -111 |
| Oc1ccc(Cl)cc1CNCc1ccccc1Cl | 76.4 |
| COC[C@H]1CC[C@@H]2[C@@H](CCN2Cc2ccco2)O1 | -128 |
| CCC(=O)NCC(=O)NC(Cc1ccccc1)c1sccc1C (stereo not drawn) | 85.5 |
| OC1(CN2CCC(Oc3cccc(C(F)(F)F)c3)CC2)CCNC1 (stereo not drawn) | 90.3 |
| O=C1N(c2cccnc2)CCC12CCCN(Cc1ccco1)C2 (stereo not drawn) | -5.52 |
| Fc1cnc(N2CCCC3(CCN(Cc4ccco4)C3)C2)nc1 (stereo not drawn) | 78.2 |
| O=C(NCc1cccnc1)[C@H]1CN2CCC1C[C@@H]2Cn1cc(CO)nn1 (stereo partly drawn) | -46.1 |
| Cc1cnc(N2CCOC3(CCCN(CC(=O)N(C)C)C3)C2)nc1 (stereo not drawn) | -6.47 |
| Cc1occc1C(=O)N1CCN2C[C@H](Oc3cccnc3)C[C@H]2C1 | -23.4 |
| COCCn1cncc1Cn1ncc2ccccc2c1=O | -74.4 |
| CS(=O)(=O)N[C@@H]1CN(Cc2ccncc2)C[C@@H]2CCCO[C@@H]21 | -73 |
| O=C1CO[C@H]2CN(C3CCOCC3)C[C@H]2N1Cc1ccccn1 | -104 |
| Cc1ccc(CN2CCC3(CCN(S(=O)(=O)c4ccccc4)C3)C2)o1 (stereo not drawn) | 79.6 |
| COCCN1CCC2(COCc3c(C)nc(N(C)C)nc32)C1 (stereo not drawn) | -49.6 |
| Cc1ccc(-c2nc(CNC(C)CCO)[nH]c2-c2ccccn2)cc1 (stereo not drawn) | 86 |
| CN(C)c1ncc2c(n1)C1(CCN(Cc3ccccc3)C1)COC2 (stereo not drawn) | 27.6 |
| COCCN1CCC2(C1)CN(c1ncc(F)cn1)C2 | -81.1 |
| Cc1nc(CC(=O)N2CCN(CCOc3ccccc3)CC2)cs1 | -22.5 |
| Cc1nc(CN2C[C@@H]3CN(C(=O)Cc4ccccn4)C[C@@H]3C2)cs1 | -41.5 |
| Fc1ccccc1CC1CCN(Cc2ccccn2)CC1 | 70.4 |

| SMILES | INHIBITION [%] |
| --- | --- |
| Cc1cc(NC2CC3(CCN(Cc4cscn4)C3)C2)ncn1 (stereo not drawn) | 19.4 |
| Cc1ccnc(CC(C)N(C)Cc2ccc3c(c2)OCCO3)c1 (stereo not drawn) | -56.5 |
| Cc1noc(C)c1C(=O)N1CCC2(CC1)c1nc[nH]c1CCN2C | -42.4 |
| c1cnc(N2CCCC3(CCN(Cc4cccs4)C3)C2)nc1 (stereo not drawn) | 40.4 |
| COc1cc(Oc2ncccc2C(F)(F)F)ccc1CN1CCCC1 | 79.4 |
| CO[C@H]1CCN(c2ncc(F)cn2)[C@@H]2CN(Cc3ccco3)C[C@H]12 | 63.7 |
| Fc1ccccc1C1(CNC2CCOC3(CCOCC3)C2)CCCC1 (stereo not drawn) | 76.3 |
| CN(C)CC(=O)N1C[C@H]2CCC[C@@]2(COc2ccccn2)C1 | 84.9 |
| CCNC(=O)NC[C@H]1C[C@@H]2CCN1C[C@@H]2c1cc(-c2cccs2)nn1C | -58.2 |
| Cc1nc(C2(NCc3cc(C#N)ccc3F)CCCCC2)no1 | -10.8 |
| CCOCCN1CCN(CC(O)c2cc(Cl)ccc2Cl)CC1 (stereo not drawn) | 78.5 |
| c1cncc(COC[C@H]2CC[C@H]3[C@H](CCN3Cc3nccs3)O2)c1 | -35.5 |
| c1ccc(CN2C[C@H]3CCC[C@@]3(COCC3CCOCC3)C2)nc1 | -45.1 |
| Oc1cccc(CN2C[C@@H]3CC[C@H]2CN(Cc2cccnc2)C3)c1 | -14.5 |
| COc1ccc(CCNCc2ccco2)cc1OC | 5.79 |
| CCC(C)CN1CCC(n2cc(C3CCCCC3)nn2)CC1 (stereo not drawn) | 77.1 |
| Nc1cnc(-c2cccc3c2CCNC3)cn1 | -39.4 |
| COCCN1CCCC12CCN(Cc1cccnc1OC)CC2 | -66.3 |
| O=C(NCc1ccncc1)C1=NOC2(CCCNC2)C1 (stereo not drawn) | -6.12 |
| O=C(c1ccc(F)c(F)c1)N1C[C@H]2CNC[C@H]2C1 | -51.2 |
| O=C(Cc1ccccn1)N1CCN2C[C@H](Oc3cccc(F)c3)C[C@H]2C1 | -85.6 |
